Laboratory results published in PubChem BioAssay.
Values without a mark were called inactive. For some of these results: Results with a measured potency or affinity are listed apart. Calls of active or inactive are those of the source. Unless noted, the rule behind the calls is not given here.

Columns and labels:
[1] = antimalarial activity against Dd2 strain (AID 2302;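 active = growth inhibition above 50% at the single 2 µM test dose, taken to imply half-maximal potency below 2 µM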;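 note: 0% = DMSO untreated growth and 100% = chloroquine plus artemisinin killed control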); conditions: P. falciparum Dd2 in RBCs, LDH growth readout, 72 h; at 2 µM; active compounds read high
[2] = human hepatoma cell viability loss – ATP luminescence, cytotoxicity control for P. falciparum antimalarial project, primary screen (AID 2303;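 active = inhibition above 50%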;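 note: 0% = DMSO wells and 100% = digitonin-killed cells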); conditions: HepG2 viability, 24-48 h, at 10 µM, active compounds read high
[3] = target: L-lactate dehydrogenase (Plasmodium falciparum (isolate CDC / Honduras)) (UniProt Q27743); assay: PfLDH activity inhibition – cell lysate, 3D7 strain, counter-screen for P. falciparum growth inhibition project (AID 2304);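 note: 0% = vehicle and 100% = reference inhibitor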; conditions: P. falciparum 3D7 crude extract, LDH APAD/NBT absorbance; at 2 µM; active compounds read high
[4] = inhibition of 3D7 malaria parasite growth – strain 3D7 (AID 2306);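 note: 0% = DMSO wells and 100% = chloroquine plus artemisinin control wells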; conditions: P. falciparum 3D7 erythrocytic growth, LDH absorbance, 72 h; at 2 µM; active compounds read high
[5] = target: Calcium-dependent protein kinase 1 (Plasmodium falciparum (isolate 3D7)) (UniProt P62344); assay: PfCDPK1 kinase inhibitors, biochemical, TCAMS library (AID 1159585; cut-off not given, nearly all actives have IC50 up to about 0.98 µM;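 note: inhibitors leave more ATP so luminescence rises with inhibition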); conditions: recombinant PfCDPK1, Kinase-Glo ATP depletion luminescence
[6] = target: Plasmodium falciparum protein kinase 6 (PK6, PF3D7_1337100) (UniProt Q8IDW1); assay: PfPK6 kinase inhibitors, biochemical, TCAMS library (AID 1159586); conditions: recombinant PfPK6, Kinase-Glo ATP depletion luminescence
[7] = target: Protein kinase 7 (PK7), Plasmodium falciparum 3D7 (PF3D7_0213400) (UniProt Q7YTF7); assay: inhibition of Plasmodium PK7 catalytic activity – biochemical, TCAMS antimalarial set, Kinase-Glo luminescence (AID 1159587); conditions: recombinant PfPK7, Kinase-Glo ATP depletion luminescence
[8] = target: Calcium-dependent protein kinase 4 (Plasmodium falciparum (isolate 3D7)) (UniProt Q8IBS5); assay: PfCDPK4 kinase inhibitors, biochemical, TCAMS library (AID 1159588; cut-off not given, nearly all actives have IC50 up to about 0.91 µM); conditions: recombinant PfCDPK4, Kinase-Glo ATP depletion luminescence
Calcium-dependent protein kinase 4 (Plasmodium falciparum (isolate 3D7)), sequence (Q8IBS5 whole entry, looked up): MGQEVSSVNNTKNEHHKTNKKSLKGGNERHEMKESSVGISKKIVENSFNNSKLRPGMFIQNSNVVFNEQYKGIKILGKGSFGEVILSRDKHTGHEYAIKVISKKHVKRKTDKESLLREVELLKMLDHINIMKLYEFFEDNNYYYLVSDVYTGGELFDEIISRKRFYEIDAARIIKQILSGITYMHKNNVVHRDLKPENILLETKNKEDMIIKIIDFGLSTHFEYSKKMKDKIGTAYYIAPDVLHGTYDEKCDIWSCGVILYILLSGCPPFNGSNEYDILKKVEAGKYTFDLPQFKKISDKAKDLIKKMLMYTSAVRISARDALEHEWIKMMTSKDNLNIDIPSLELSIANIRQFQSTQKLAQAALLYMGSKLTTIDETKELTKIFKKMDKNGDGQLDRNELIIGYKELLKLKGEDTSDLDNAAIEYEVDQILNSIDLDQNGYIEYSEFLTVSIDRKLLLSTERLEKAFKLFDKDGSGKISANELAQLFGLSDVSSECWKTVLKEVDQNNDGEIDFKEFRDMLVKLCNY

L-lactate dehydrogenase (Plasmodium falciparum (isolate CDC / Honduras)), sequence (Q27743 whole entry, looked up): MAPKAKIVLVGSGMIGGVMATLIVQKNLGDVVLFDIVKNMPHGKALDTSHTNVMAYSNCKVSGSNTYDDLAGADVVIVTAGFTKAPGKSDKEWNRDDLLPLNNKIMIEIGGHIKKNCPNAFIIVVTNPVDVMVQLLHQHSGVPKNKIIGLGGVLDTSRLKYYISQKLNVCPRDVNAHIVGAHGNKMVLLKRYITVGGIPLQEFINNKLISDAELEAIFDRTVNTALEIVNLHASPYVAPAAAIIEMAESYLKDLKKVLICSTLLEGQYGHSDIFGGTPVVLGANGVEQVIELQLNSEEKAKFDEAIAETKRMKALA
Protein kinase 7 (PK7), Plasmodium falciparum 3D7 (PF3D7_0213400), sequence (Q7YTF7 1-343): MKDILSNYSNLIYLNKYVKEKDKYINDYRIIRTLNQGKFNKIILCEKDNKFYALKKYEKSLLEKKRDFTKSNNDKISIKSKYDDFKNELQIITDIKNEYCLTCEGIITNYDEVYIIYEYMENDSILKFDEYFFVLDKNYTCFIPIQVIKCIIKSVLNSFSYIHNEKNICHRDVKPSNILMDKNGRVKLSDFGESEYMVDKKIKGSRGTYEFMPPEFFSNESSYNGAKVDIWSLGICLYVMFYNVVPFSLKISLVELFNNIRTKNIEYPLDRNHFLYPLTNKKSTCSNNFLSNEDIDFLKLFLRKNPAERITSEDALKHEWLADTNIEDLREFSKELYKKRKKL
Plasmodium falciparum protein kinase 6 (PK6, PF3D7_1337100), sequence (Q8IDW1 1-305): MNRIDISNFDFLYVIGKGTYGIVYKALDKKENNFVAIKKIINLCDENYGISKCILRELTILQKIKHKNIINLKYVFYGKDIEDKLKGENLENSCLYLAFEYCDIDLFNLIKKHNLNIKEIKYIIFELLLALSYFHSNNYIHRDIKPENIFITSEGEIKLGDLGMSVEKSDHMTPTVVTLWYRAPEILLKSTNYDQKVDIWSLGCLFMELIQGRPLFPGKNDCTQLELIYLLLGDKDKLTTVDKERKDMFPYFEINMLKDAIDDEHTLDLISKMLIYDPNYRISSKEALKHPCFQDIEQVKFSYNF
Calcium-dependent protein kinase 1 (Plasmodium falciparum (isolate 3D7)), sequence (P62344 whole entry, looked up): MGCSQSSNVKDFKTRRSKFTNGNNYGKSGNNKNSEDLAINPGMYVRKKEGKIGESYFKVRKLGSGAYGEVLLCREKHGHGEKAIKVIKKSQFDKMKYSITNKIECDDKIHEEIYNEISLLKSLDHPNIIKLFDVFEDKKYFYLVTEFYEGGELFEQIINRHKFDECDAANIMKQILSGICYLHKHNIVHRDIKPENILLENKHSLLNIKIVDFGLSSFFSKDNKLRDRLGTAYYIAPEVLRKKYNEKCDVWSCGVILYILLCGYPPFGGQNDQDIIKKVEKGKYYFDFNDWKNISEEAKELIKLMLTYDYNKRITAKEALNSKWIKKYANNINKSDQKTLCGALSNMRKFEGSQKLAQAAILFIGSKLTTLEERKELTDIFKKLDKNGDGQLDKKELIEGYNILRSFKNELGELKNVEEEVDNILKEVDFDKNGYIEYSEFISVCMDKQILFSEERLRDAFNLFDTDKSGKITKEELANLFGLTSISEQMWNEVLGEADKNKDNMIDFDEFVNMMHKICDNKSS

SMILES | growth inhibition [1] | inhibition [2] | inhibition [3] [%] | growth inhibition [4] | outcome [5] | outcome [6] | outcome [7] | outcome [8]
O=C(Nc1ccc([N+](=O)[O-])cc1)Nc1cc(C(F)(F)F)ccc1F | 46% | 8% | -4 | 89% (active) | inactive | inactive | inactive | inactive
CN(C)C(=NCCCCCCN=C(/N=C(/N)Nc1ccc(Cl)cc1)N(C)C)/N=C(/N)Nc1ccc(Cl)cc1 | 98% (active) | 11% | 4 | 97% (active) | inactive | inactive | inactive | inactive
COc1ccc2nccc(N3CCC(NCCNCc4cc5c(cn4)OCCO5)C3)c2n1 (centres undefined) | 3% | 8% | -3 | 99% (active) | inactive | inactive | inactive | inactive
CCOc1ccccc1N1CCN(CCCNC(=O)/C(=C/C=C/c2cc3cc(Cl)c(Cl)cc3[nH]2)OC)CC1 | 93% (active) | 45% | -4 | 98% (active) | inactive | inactive | inactive | inactive
CCOC(=O)N[C@@H]1CN[C@@H](C#Cc2cc3c(Nc4ccc(OCc5cccc(F)c5)c(Cl)c4)ncnc3s2)C1 | 13% | 8% | -3 | 86% (active) | inactive | inactive | inactive | inactive
C=C(F)c1sc(CNCCCNc2nc3ccccc3[nH]2)c(C)c1Br | 23% | 15% | 3 | 100% (active) | inactive | inactive | inactive | inactive
CCN(CCCN1CCCC1)c1cc(C)nc(Nc2ccc(Cl)cc2)n1 | 12% | 5% | 1 | 100% (active) | inactive | inactive | inactive | inactive
Cc1nc(Nc2ccncc2)cc(-c2ccncc2)n1 | 3% | 6% | -2 | 100% (active) | inactive | inactive | inactive | inactive
CN1CCN(c2cc(-c3ccncc3)nc(-c3cccnc3)n2)CC1 | 98% (active) | 13% | 3 | 101% (active) | inactive | inactive | inactive | inactive
Oc1c(C(Nc2ccccn2)c2ccco2)cc(Cl)c2cccnc12 (centres undefined) | 65% (active) | 41% | 1 | 87% (active) | inactive | inactive | inactive | inactive
O=C(NC1CCCCN(Cc2ccccc2O)C1)c1ccc(-c2ccccc2)cc1 (centres undefined) | 61% (active) | 21% | -3 | 97% (active) | inactive | inactive | inactive | inactive
COc1ccc2nc(C)cc(Nc3ccc(Oc4ccc5ccccc5c4)c(Cl)c3)c2c1 | 99% (active) | 40% | 3 | 102% (active) | inactive | inactive | inactive | inactive
CC(C)(C)c1ccc(OCC(=O)NC2CCN(c3ccnc4cc(Cl)ccc34)C2)cc1 (centres undefined) | 100% (active) | 17% | -2 | 98% (active) | inactive | inactive | inactive | inactive
O=C(Nc1cccc(CN2CCCN(Cc3cccc(O)c3)CC2)c1)c1ccc2ccccc2c1 | 42% | 21% | -4 | 97% (active) | inactive | inactive | inactive | inactive
COc1ccc2nc(C)cc(Nc3ccc(Oc4ccc(Br)c5ccccc45)c(Cl)c3)c2c1 | 101% (active) | 100% (active) | -3 | 100% (active) | inactive | inactive | inactive | inactive
Brc1ccc(Nc2ccnc3cc(-c4nccs4)ccc23)cc1Oc1ccnc2cc(-c3nccs3)ccc12 | 83% (active) | 15% | -4 | 91% (active) | inactive | inactive | inactive | inactive
CCC[C@@H]([C@@H](CC1CCCCC1)C(=O)N[C@@H](CCCCNS(C)(=O)=O)C(=O)Nc1nccs1)N(O)C=O | 74% (active) | -13% | -1 | 101% (active) | inactive | inactive | inactive | inactive
O=C(Nc1cccc(C(F)(F)F)c1)c1ccc(S(=O)(=O)NCC2CCCN(CC3CCCCC3)C2)cc1 (centres undefined) | 9% | 26% | -4 | 95% (active) | inactive | inactive | inactive | inactive
NC1CCN(Cc2ccc(-c3ccc(-c4nc5ccc(F)cc5[nH]4)cc3)cc2)C1 (centres undefined) | 99% (active) | 41% | -3 | 98% (active) | inactive | inactive | inactive | inactive

SMILES | growth inhibition [1] | inhibition [2] | inhibition [3] [%] | growth inhibition [4] | outcome [5] | outcome [6] | outcome [7] | outcome [8]
Cc1cc(OCC2CCCO2)c2cc(NC(=O)C(=O)Nc3ccc4nc(C)cc(OCC5CCCO5)c4c3)ccc2n1 (centres undefined) | 32% | 7% | -4 | 96% (active) | inactive | inactive | inactive | inactive
O=C(C=Cc1ccc(Cl)c(Cl)c1)NCCCCCN1CCC(CCNC(=O)c2sc3ccccc3c2Cl)CC1 | 6% | 27% | -5 | 88% (active) | inactive | inactive | inactive | inactive
COc1ccc(C2CCC(NCCCCNC(=O)c3ccc(NC(=O)c4ccc(Cl)cc4)cc3)CC2)cc1 (centres undefined) | 7% | 23% | -6 | 99% (active) | inactive | inactive | inactive | inactive
O=C(Nc1ccc2c(c1)CNCC2)c1ccc(-c2ccc(Cl)cc2)cc1 | 28% | 52% (active) | 6 | 96% (active) | inactive | inactive | inactive | inactive
CCCN(Cc1nnc(-c2cccs2)o1)C(=O)C1COc2ccccc2O1 (centres undefined) | 49% | 1% | 0 | 87% (active) | inactive | inactive | inactive | inactive
Cc1cc(N)ncc1-c1ccc(NC(=O)Nc2cc(C(F)(F)F)ccc2F)cc1 | 23% | 15% | 3 | 100% (active) | inactive | inactive | inactive | inactive
COc1ccc(C(=O)C2CCN(CCCCNC(=O)c3ccc(NC(=O)c4cc(Cl)cc(Cl)c4)cc3)CC2)cc1 | 84% (active) | 35% | 5 | 100% (active) | inactive | inactive | inactive | inactive
CC(C)[C@H](NC(=O)c1ccc(O)c(-c2ccc(Cl)c(Cl)c2)c1)C(=O)NCCN1CCOCC1 | 44% | -4% | -1 | 95% (active) | inactive | inactive | inactive | inactive
Cc1ccc(S(=O)(=O)N(CCCN2CCN(C)CC2)Cc2csc(-c3ccc(CNCc4ccccc4)cc3)n2)cc1 | 90% (active) | 15% | 3 | 97% (active) | inactive | inactive | inactive | inactive
CC(=O)c1ccc(NC(=O)CSc2nc(-c3ccccc3Cl)ns2)cc1 | 72% (active) | -13% | -1 | 89% (active) | inactive | inactive | inactive | inactive
Cc1noc(C)c1-c1cccc(CNCc2cccc(-c3cccc(-c4nc5c(C)cccc5[nH]4)c3)c2)c1 | 66% (active) | 15% | 4 | 102% (active) | inactive | inactive | inactive | inactive
O=c1cc(N2CCNCC2)c(Cl)nn1Cc1ccc(NS(=O)(=O)c2ccc(Oc3ccccc3)cc2)cc1 | -5% | 3% | -6 | 102% (active) | inactive | inactive | inactive | inactive
C[C@H]1CN(Cc2cccc(-c3cc(CNC(=O)c4cccc(CC5CCN(C)CC5)c4)ccc3F)c2)CCN1C | 99% (active) | 42% | 2 | 101% (active) | inactive | inactive | inactive | inactive
COc1cc2c(cc1OCCN1CCC(N3CCCCC3)CC1)N(C(=O)/C=C/c1ccccc1Cl)CC2 | 41% | 36% | -1 | 102% (active) | inactive | inactive | inactive | inactive
COc1cc2c(cc1NS(=O)(=O)c1ccc(OCc3ccc(Br)cc3)cc1)CCN(C1CCC1)CC2 | 30% | 36% | 2 | 94% (active) | inactive | inactive | inactive | inactive
C[C@H](Cc1ccc(OCCCCOc2ccc(C[C@@H](C)NC[C@H](O)c3cccc(Cl)c3)cc2)cc1)NC[C@H](O)c1cccc(Cl)c1 | 92% (active) | 68% (active) | 7 | 100% (active) | inactive | inactive | inactive | inactive
Cc1ccc(CN2CCN(CC(O)COc3ccc4c(c3)CCC4)CC2)cc1 (centres undefined) | -4% | -15% | -3 | 95% (active) | inactive | inactive | inactive | inactive
COc1ccc(NC(=O)Nc2ccc(-c3ccncc3)c(Cl)c2)cc1N1CCN(C)CC1 | 62% (active) | 19% | 3 | 98% (active) | inactive | inactive | inactive | inactive
COc1cccc(CN2CCC(C(=O)Nc3ccc(-c4nc5ccccc5[nH]4)cc3)CC2)c1 | 84% (active) | 9% | -3 | 101% (active) | inactive | inactive | inactive | inactive
